Source: PubChem BioAssay
This is one part of a sample in which hits are shown more often than they occur.
Tg IFNy HTS: inhibitors of Toxoplasma gondii growth with IFN-gamma; Toxoplasma gondii growth in IFN-gamma-treated host cells; hits give low values; activity change, negative = inhibition, % (concentration not given with the values); 3.8% of 69,000 active; AID 1259416; in the data active = activity change below about -70%, passing the limit was not always enough;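 note: host cells are HeLa cells infected with Toxoplasma gondii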
* = called active by the depositor; i = inactive; ! = not active in a repeat.

SMILES | Tg IFNy HTS
O=C(CSc1nc2ccccc2s1)N1CCN(S(=O)(=O)c2ccccc2)C1 | 5
Cc1ccc(NCN2C(=O)CSC2=O)c(C)c1 | -88*
COc1cc(-c2nnc(C3CCCCC3)o2)ccc1OCc1ccccc1 | -81*
O=C(O)c1cccnc1NCC1CCCO1 (centres undefined) | -28
O=C(O)CCC(=O)N1CCc2ccc(=O)[nH]c2CC1 | 25
COc1ccc(CN(C)C[C@@H]2OCCCC[C@H](C)Oc3ccc(NC(=O)C4CCCCC4)cc3C(=O)N([C@H](C)CO)C[C@H]2C)cc1 | -25
COc1ccc(NC(=S)NCCSc2ccc(Cl)cc2)cc1 | -42
O=C(c1ccccc1)N1CCc2c([nH]c3ccccc23)C1c1ccc(F)cc1 (centres undefined) | -85*
CCOc1cc(C(=O)N2CCC3(CC2)Nc2cc(F)ccc2-n2cccc23)cc(OCC)c1OCC | 24
Cc1cnn(Cc2nc(-c3ccc(NC(=O)c4cc(F)cc(F)c4)cc3)oc2C)c1 | 87
CN1CCn2c(-c3ccc(F)cc3)cnc2C12CCN(C(=O)N1CCOCC1)CC2 | -2
Cc1oc(C2CCN(C(=O)Cc3ccccc3F)CC2)nc1C(=O)N1CCCC1 | -42
COCCN1C(=O)CCc2cc(NS(=O)(=O)c3ccc(F)cc3F)ccc21 | 60
CNC(=O)[C@H]1C[C@@H]2OCC[C@@H]2N(Cc2ccco2)C1 | 104
O=C(c1[nH]cnc1-c1ccccc1)N1CCCC(N2CCCC2=O)C1 (centres undefined) | 4
O=c1n(Cc2ccncc2)nc(C(F)(F)F)c2cccn12 | 10
CC(=O)OCC(=O)[C@H]1CCC2C3CCC4=CC(=O)CC[C@]4(C)C3CC[C@@]21C (some centres undefined) | -30
CCCCNC(=O)CC1Nc2c3ccccc3nc(=S)n2C1=O (centres undefined) | -3
CC(C)[C@H](N)C(=O)OCCOCn1cnc2c(=O)[nH]c(N)nc21 | 2
CCN(CC)C(=O)c1cc(=O)n(CC(=O)Nc2cccc(Cl)c2)c2ccccc12 | -3
Cc1cc(C)n(-c2ccc(C(=O)Nc3nc(-c4cc(C)sc4C)cs3)cc2)n1 | 5
Cc1sc(-c2nc(C(C)C)cs2)cc1S(=O)(=O)N1CCC(C)CC1 | -89*
CCOc1ccc(S(=O)(=O)Nc2ccc3c(c2)CCC(=O)N3CC(C)C)cc1 | -56
Cc1ccc(-c2nnc(-c3ccccc3)n2-c2ccc(C)cc2)cc1 | -3
O=C(Nc1ccccc1Cl)N1CCC2(CC1)Nc1ccccc1-n1cccc12 | 430
SMILES | Tg IFNy HTS
CN(C)CCN1C(=O)CCC12CCN(C(=O)CC1CC1)CC2 | 19
CS(=O)(=O)c1ccc(-c2cc(N)nc3[nH]ccc23)cc1 | 4
CN(C)Cc1noc2c1CN(Cc1ccoc1)CC2 | -32
O=C(CN1C(=O)CCc2cc(S(=O)(=O)N3CCCC3)ccc21)Nc1ccc(Cl)cc1 | 46
Cc1oc(-c2ccc(C(=O)NCCN(C)C)cc2)nc1CN1CCc2ccccc21 | -112*
Cn1c(=O)c2nc3ccccc3nc2n(C)c1=O | -13
c1ccc(-c2cc3ncnc(NCc4ccc5c(c4)OCO5)c3s2)cc1 | -105*
CC(=O)NCC(=O)N1CCC2(CC1)CN(c1cccnc1)C(=O)CO2 | 190
O=C(CN1C(=O)CCc2cc(S(=O)(=O)N3CCCC3)ccc21)NC1CCCCCC1 | 2
Cc1cc(C)c2[nH]c(=O)c(CN3CCOC4(CNCCOC4)C3)cc2c1 (centres undefined) | -1
C[C@H](CO)N1C[C@H](C)[C@@H](CN(C)Cc2ccc(Oc3ccccc3)cc2)Oc2c(NC(=O)CCC(F)(F)F)cccc2C1=O | -65
CNc1nc(C)c(C(=O)N2CCN(Cc3ccc(C)cc3)C(=O)C2C)s1 (centres undefined) | -15
CC(=O)N1CCC2(CCOCC2COc2cccnc2)CC1 (centres undefined) | -3
CCc1nn(C)c(C(=O)NCCNc2nc(-c3ccc(OC)cc3)cc3ncccc23)c1C | -18
Cc1cc(C)n(Cc2nc(-c3ccc(NC(=O)COc4ccccc4)cc3)oc2C)n1 | -2
Cc1nc(CN2CCOCC23CCN(CC(C)O)CC3)cs1 (centres undefined) | 5
O=C1OCCN1CCNCCC(=O)N1CCCc2ccccc21 | -4
Cc1cc(C)n(Cc2nc(-c3ccc(NC(=O)c4cc(F)ccc4Cl)cc3)oc2C)n1 | 9
CCOc1cccc2cc(-c3nc(-c4ccccc4)c4cc(Cl)ccc4n3)c(=O)oc12 | -53
CCOCC1CN(Cc2ccc3c(c2)OCO3)Cc2ncn(C)c21 (centres undefined) | 0
O=C(Nc1cccc2ccccc12)NC1CCCCC1 | -93*
O=C(COC(=O)CN1C(=O)C(=O)c2ccccc21)Nc1nc2c(s1)CCCC2 | -10
Cc1[nH]c2ccccc2c1CCNCc1ccc(/C=C/C(=O)NO)cc1 | -82*!
Cc1ccc(/C=N/NC(=O)c2ccccc2Oc2ccccc2)o1 | 5
Cc1nc(-c2ccc(F)cc2)nc2c1CCN(c1ncccn1)CC2 | 19
SMILES | Tg IFNy HTS
Cc1ccc(S(=O)(=O)Nc2ccc3c(c2)C(=O)N([C@@H](C)CO)C[C@H](C)[C@H](CN(C)S(=O)(=O)c2cccs2)OCCCC[C@H](C)O3)cc1 | -107*
COC(=O)c1c(NCc2cccc(OC)c2)c2cc(Cl)ccc2[nH]c1=O | -114*
COc1ccccc1CN1CCC(C(=O)NCc2c(C)n[nH]c2C)CC1 | 13
CC(C)Oc1ccc(NC(=O)c2nc3c(n2C(C)C)CCN(C(=O)c2ccccc2)C3)cc1 | -89*
O=S(=O)(Nc1ccc(Oc2ncnc3cc(Cl)ccc23)nc1)c1cccs1 | 10
O=C(Cn1c(-c2ccsc2)c(-c2ccsc2)nnc1=O)OC1CCCCC1 | 240
Cc1ccc(C2c3[nH]c4ccccc4c3CCN2C(=O)c2ccc(F)cc2)cc1 (centres undefined) | i
O=C(NC1CCCCCC1)c1nc(Nc2ccc(F)cc2)c2ccccc2n1 | -20
Cc1ccccc1C1CC(=O)c2cnc3[nH]n(-c4ccccc4)c(=O)c3c2C1 (centres undefined) | -91*
COc1ccc(C(=O)CSc2nc(Cc3cccs3)nc3ccccc23)cc1 | 11
COc1ccc(C(N)=O)cc1-c1ccc(S(C)(=O)=O)cc1 | 5
C=CCN1C(=O)C2(CCOCC2)c2cc(NC(=O)c3ccc[nH]3)ccc21 | 7
CSCc1noc(CN2CCCC2c2nc3ccc(F)cc3[nH]2)n1 (centres undefined) | 4
COc1ccc(-n2c(=O)c(C(=O)NCc3ccc4c(c3)OCO4)c(O)c3cccnc32)cc1 | 6
COc1ccc(N2C(=O)CC2(/C=C/c2ccccc2)C(=O)NC2CCCCC2)cc1 (centres undefined) | 4
Cc1oc(-c2ccccc2)nc1Cn1nnc(C(=O)Nc2ccccc2)c1C | -64
COc1cc(C(=O)N[C@@H]2c3ccccc3[C@H]3CN(C(C)=O)C[C@H]32)ccn1 | 3
O=c1cc(-c2ccccc2)oc2cc(O)c(O)c(O)c12 | -77*!
COc1ccc(CC(=O)N2CCC(C)(C(=O)NCc3ccc(F)cc3F)CC2)cc1 | -36
COc1ccc(-c2nc(CN3C(=O)C(O)(c4ccc(C)cc4)c4ccccc43)c(C)o2)cc1 (centres undefined) | -124*
CCc1ccc(Nc2nc(C(=O)N3CCOCC3)nc3ccccc23)cc1 | 63
Cc1ccc(CNC(=O)Cn2ncc3c(N4CCN(c5ccccn5)CC4)ncnc32)cc1 | -97*
CCS(=O)(=O)N1CCN(c2ccc(Nc3ncc(C(N)=O)c(NC4CC4)n3)cc2)CC1 | -65
CN1CCC(CN2CCN(CCC(=O)Nc3cccnc3)CC2)CC1 | -19
COc1ccccc1-c1noc(C2CCCN2C(=O)c2ccc3cc[nH]c3c2)n1 (centres undefined) | -2
COc1ccc(-c2cn3c(-c4ccc(C)o4)c(-c4ccc(C)o4)nnc3n2)cc1 | 47
